High-throughput results as filed in PubChem BioAssay.
An excerpt weighted towards active compounds, which were near 2.4% of everything screened.
POLB inh = inhibitors of human DNA polymerase beta. P06746. Pol beta primer extension/strand displacement, fluorescence kinetic. Potency, µM (top dose mostly 114 µM), inactives show at the top dose activity change, negative = inhibition, hits mostly inhibitors. 1.3% of 340,000 active; note: potency is the fitted concentration of half-maximal effect; % is set by controls: 0 for no effect and ±100 for the full control effect
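Enzyme-only controls used 10 nM Pol beta; buffer lacking enzyme served as negative control. Compound preincubated 15 min, then 50 nM substrate added; 0 and 10 min reads at room temperature.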
FEN1 inh-1 = human FEN1 inhibition. P39748. Recombinant FEN1 flap cleavage, fluorescence, 15 min. Potency, µM (highest dose often 114 µM), for the others: top-dose activity change, negative = inhibition, most hits filed as inhibitors. 0.35% of 390,000 active; note: potency is the fitted concentration of half-maximal effect; % is set by controls: 0 for no effect and ±100 for the full control effect; nearly all actives have a fitted effect of over 65% in size
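FEN1 at 10 nM preincubated with compounds 15 min at room temperature, then flap DNA substrate added at 50 nM final. Signal read at 0 and 15 min; concentration-response fitted with four-parameter Hill equation.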
Pol eta inh-1 = blocks human DNA polymerase eta activity. Q9Y253. 1.2% of 390,000 active. recombinant Pol eta, fluorescent DNA replication assay. Potency, µM (highest dose often 114 µM), without a hit: at the highest dose activity change, negative = inhibition, actives largely listed as inhibitors; note: potency is the fitted concentration of half-maximal effect; % is set by controls: 0 for no effect and ±100 for the full control effect
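Fluorescent replication assay: 50 nM final substrate added after a 15 min room-temperature compound preincubation with 10 nM enzyme. Signal taken at 0 min and again at 10 min.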
Pol iota inh = inhibitors of human DNA polymerase iota; Pol iota fluorescent replication assay, 10 min; AID 588590; Potency, µM (titrated, usually from 115 µM), inactives show at the highest dose activity, negative = inhibition, most hits filed as inhibitors; 1% of 390,000 active; note: potency is the fitted concentration of half-maximal effect
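Fluorescent replication assay read twice, at 0 min and 10 min after adding 50 nM (final) substrate. Enzyme (10 nM) and compounds were first incubated 15 min at room temperature; enzyme-free buffer wells were negative controls.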
WRN helicase inh = inhibitors of human WRN helicase. Q14191. WRN helicase unwinding, fluorescent forked duplex, kinetic. Potency, µM (titrated, usually from 114 µM), for inactives: at the top dose activity change, negative = inhibition, most hits filed as inhibitors. 0.46% of 360,000 active. AID 651768; note: potency is the fitted concentration of half-maximal effect; % is set by controls: 0 for no effect and ±100 for the full control effect; nearly all actives have a fitted effect of over 55% in size
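WRN at 20 nM final preincubated with compound 15 min at room temperature; reaction started with 100 nM fluorophore/quencher forked duplex oligonucleotide and 2 mM ATP final. Unwinding followed kinetically by red fluorescence (ex 525, em 598 nm).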
Pol kappa inh-1 = DNA polymerase kappa (human) inhibition | Q9UBT6 | Potency, µM (highest dose often 107 µM), without a hit: top-dose activity, negative = inhibition, most hits filed as inhibitors | 0.53% of 400,000 active | purified Pol kappa, fluorescent DNA synthesis assay, 10 min | AID 588579; note: potency is the fitted concentration of half-maximal effect; % is set by controls: 0 for no effect and ±100 for the full control effect
Target sequence (Q9UBT6 whole entry, looked up): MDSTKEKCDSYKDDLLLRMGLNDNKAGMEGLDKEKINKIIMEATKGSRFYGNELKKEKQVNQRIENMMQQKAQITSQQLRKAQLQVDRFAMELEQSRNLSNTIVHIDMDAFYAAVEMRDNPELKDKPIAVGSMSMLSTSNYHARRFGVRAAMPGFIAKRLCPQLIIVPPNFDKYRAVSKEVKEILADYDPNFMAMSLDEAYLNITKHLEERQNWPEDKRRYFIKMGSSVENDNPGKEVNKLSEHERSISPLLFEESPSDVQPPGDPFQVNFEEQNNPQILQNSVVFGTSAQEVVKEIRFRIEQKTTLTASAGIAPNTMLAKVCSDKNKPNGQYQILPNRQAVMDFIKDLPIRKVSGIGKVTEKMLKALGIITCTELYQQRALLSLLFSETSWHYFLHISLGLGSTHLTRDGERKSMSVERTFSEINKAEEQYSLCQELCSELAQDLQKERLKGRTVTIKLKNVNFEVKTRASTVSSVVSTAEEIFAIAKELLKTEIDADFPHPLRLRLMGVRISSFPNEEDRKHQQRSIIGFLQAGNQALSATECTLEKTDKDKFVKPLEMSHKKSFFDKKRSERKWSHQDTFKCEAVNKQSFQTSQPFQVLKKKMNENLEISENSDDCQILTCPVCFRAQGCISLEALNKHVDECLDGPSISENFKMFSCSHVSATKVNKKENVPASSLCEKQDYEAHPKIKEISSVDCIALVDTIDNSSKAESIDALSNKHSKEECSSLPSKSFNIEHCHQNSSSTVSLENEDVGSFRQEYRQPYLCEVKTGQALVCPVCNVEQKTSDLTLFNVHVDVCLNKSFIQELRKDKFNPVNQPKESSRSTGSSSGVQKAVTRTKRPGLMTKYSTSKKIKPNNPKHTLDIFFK
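Pol kappa 10 nM + cpd, 15 min RT; start w/ substrate 50 nM final; fluorescence kinetic read, 0 and 10 min. Neg ctrl: buffer, no enzyme.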
PGK validate = blocks T. brucei phosphoglycerate kinase; shares compounds with Pol kappa inh-1; TbPGK coupled GAPDH assay, Kinase-Glo luminescence; Potency, µM (doses to about 57.5 µM), for inactives: at the highest dose activity change, negative = inhibition, actives largely listed as inhibitors; 79% of 500 active; AID 686980; note: potency is the fitted concentration of half-maximal effect; % is set by controls: 0 for no effect and ±100 for the full control effect; nearly all actives have a fitted effect of over 65% in size
Pol iota confirm = Inhibitors of human DNA polymerase iota, confirmation. shares compounds with Pol kappa inh-1. Pol iota primer extension, TAMRA/BHQ fluorescence. Potency, µM, usual class: inhibitors. 77% of 1,500 active; note: potency is the fitted concentration of half-maximal effect
GALK inh confirm = galactokinase (human) inhibition, confirmation. shares compounds with Pol eta inh-1. purified GALK, Kinase-Glo ATP depletion luminescence. Potency, µM (highest dose often 115 µM), inactives show at the highest dose activity, negative = inhibition, actives largely listed as inhibitors. 70% of 150 active. AID 2015
Redox cycling = generates H2O2 by redox cycling, flagging GALK artifacts; AID 2035; shares compounds with Pol eta inh-1; 40% of 150 active; Phenol red-HRP H2O2 redox cycling, absorbance 600 nm; Potency, µM (doses to about 115 µM), for the others: at the top dose activity change, negative = H2O2 signal, hits mostly inhibitors
HEK293 tox = counter-screen for GALK inhibitors: HEK293 cell cytotoxicity; shares compounds with Pol eta inh-1; HEK-293 viability, ATP luminescence (CellTiter-Glo), 24/48 h; Potency, µM (highest dose often 46.1 µM), inactives show at the top dose activity change, negative = cytotoxicity, actives largely listed as inhibitors; 10% of 170 active; note: potency is the fitted concentration of half-maximal effect; % is set by controls: 0 for no effect and ±100 for the full control effect
Pol kappa inh-2 = confirmation of human DNA polymerase kappa inhibitors. shares compounds with Pol eta inh-1. purified Pol-kappa, fluorescent strand-displacement substrate. Potency, µM, usual class: inhibitors. 76% of 920 active. AID 720501; note: potency is the fitted concentration of half-maximal effect
Pol eta inh-2 = Pol eta (human) inhibition, cherry-pick confirmation; shares compounds with Pol eta inh-1; Pol eta primer extension, TAMRA/BHQ fluorescence, 10 min; Potency, µM, hits mostly inhibitors; 64% of 2,600 active; note: potency is the fitted concentration of half-maximal effect
FEN1 inh-2 = FEN1 inhibition, cherry-pick retest | shares compounds with FEN1 inh-1 | Potency, µM, most hits filed as inhibitors | AID 720498 | 79% of 880 active | FEN1 flap cleavage, TAMRA/BHQ2 fluorogenic DNA substrate; note: potency is the fitted concentration of half-maximal effect; nearly all actives have a fitted effect of over 60% in size
* = called active by the depositor; ? = inconclusive; . = not tested or not shown; [ ] = another dose, or the depositor's remark. Calls come from the whole dose curve; as a rule, active = well fitted curve in the direction sought with a large enough effect; inconclusive = small, poorly fitted or top-dose-only effect, or another doubt; inactive = no such curve, though single readings can be large; an effect the other way counts as inactive or inconclusive.

SMILES	POLB inh	FEN1 inh-1	Pol eta inh-1	Pol iota inh	WRN helicase inh	Pol kappa inh-1	Pol iota confirm	Pol eta inh-2	FEN1 inh-2	others
Cc1cccc2cc(C(c3nnnn3C(C)(C)C)N(Cc3ccco3)CC3CCCO3)c(=O)[nH]c12 (stereo unspecified)	32µM*	?	7.9µM*	16µM*	1.7µM*	45µM*	17*	19*	27*	PGK validate=1.8µM*
NC(=O)[C@@H]1CCCNc2c(I)cc([N+](=O)[O-])cc2C(=O)N[C@@H](CCC(=O)O)C(=O)N[C@@H](CO)C(=O)N1	5%	-3%	-3%	5%	-5%	9%	.	.	.
COC(=O)C(NS(=O)(=O)CCl)C(C)C (stereo unspecified)	.	-11%	.	30%	.	-8%	.	.	.
COc1ccc(OC(C)C(=O)Nc2cccc(OC)c2)cc1 (stereo unspecified)	-13%	16%	-9%	-6%	-12%	10%	.	.	.
COc1ccc(C(=O)Nc2sc3c(c2C(N)=O)CCCC3)cc1OC	.	.	.	.	.	-7%[60.1 µM]	.	.	.
COc1ccc(Nc2ncnc3c2cnn3-c2ccc(C)cc2)cc1Cl	-1%	15%	-11%	-8%	.	-2%[60.1 µM]	.	.	.
COc1ccc(CN(Cc2ccccc2)C(=O)C2CC2)cc1COc1ccc(NC(C)=O)cc1	.	-6%	.	?	.	-26%	.	.	.
COc1cc(C)c2c(c1C=O)Oc1c(c(C)c(O)c3c1C(O)OC3=O)OC2=O (stereo unspecified)	7.9µM*	?	16µM*	45µM*	50µM*	22µM*	42*	21*	76*	PGK validate=4.6µM*
CC(C)C(C)N(Cc1ccc(C(=O)O)cc1)C(=O)c1ccc2ccccc2n1 (stereo unspecified)	.	-7%	-20%	?	4%[11.6 µM]	-6%	.	.	.
O=C1/C(=C\c2c(NCCOCCO)nc3ccccn3c2=O)SC(=S)N1Cc1ccco1	18µM*	?	79µM*	?	22µM*	?	?	.	85*
Oc1ccc(CCNc2c3ccccc3nc3ccccc23)cc1O	7.1µM*	18µM*	?	40µM*	50µM*	?	75*	.	3*
COc1ccccc1CN1CCC2(CC1)CCN(S(=O)(=O)c1ccccc1)CC2	.	.	.	.	.	-6%[60.1 µM]	.	.	.
O=C(CN1C(=O)/C(=C/c2ccco2)SC1=S)Nc1ccc(C(=O)O)c(O)c1	11µM*	3%	3.5µM*	-14%	35µM*	-8%	15*	6.7*	27*	PGK validate=33µM*
N#Cc1cc(C(=O)c2ccccc2O)cn(-c2nccs2)c1=O	20µM*	-18%	16µM*	-16%	-7%[11.6 µM]	-29%	.	67*	.
Cc1ccc(NC(=O)CN2C(=O)S/C(=C\c3cc(Cl)c(OCC(=O)O)c(Cl)c3)C2=O)cc1	40µM*	45µM*	25µM*	?	-11%[11.6 µM]	-14%	42*	48*	76*	PGK validate=5.8µM*
O=C(/C=C/c1ccco1)NC(=S)Nc1ccc(C(=O)O)cc1	11µM*	40µM*	7.1µM*	?	?	25µM*	9.5*	5.4*	30*
CCc1ccc(/C=C/C(=O)C2C(=O)c3ccccc3C2=O)cc1	-13%	8%	1%	?	-17%[57.1 µM]	-3%	.	.	.
COc1ccc(C2=Nn3c(nnc3-c3ccncc3)SC2)cc1OC	-4%	3%	-11%	-10%	-5%	16%	.	.	.
O=C(O)CSc1cc(NS(=O)(=O)c2cccc([N+](=O)[O-])c2)c2ccccc2c1O	79µM*	3.2µM*	22µM*	3.2µM*	40µM*	?	27*	27*	76*	GALK inh confirm=33µM*;Redox cycling=21µM*;HEK293 tox=-16%
CCOc1ccc2c(ccc(/C=C/c3cc(C)c4cccnc4c3O)[n+]2C)c1	.	8.9µM*	20µM*	?	10µM*	?	19*	21*	12*	Pol kappa inh-2=19*
COc1ccccc1-c1nc2c(c(SCC(=O)Nc3ccc(C)c(C)c3)n1)Cc1c(CO)cnc(C)c1O2	0%	-8%	?	-2%	.	-11%	?	?	.
Nc1ccc2c(c1Cl)C(=O)c1ccc(N)c(Cl)c1C2=O	2µM*	?	8.9µM*	?	-27%[11.6 µM]	?	17*	43*	?
COC(=O)/C=C/c1cc(F)ccc1S(=O)(=O)Nc1ccccc1	.	-17%	.	27%	.	-32%	.	.	.
Nc1cc(S(=O)(=O)O)cc([N+](=O)[O-])c1O	-14%	?	4.5µM*	7.9µM*	?	28µM*	8.4*	5.4*	?	PGK validate=2.9µM*
CC(C)n1c(SCC(=O)Nc2nncs2)nnc1C1CC1	-2%	0%	-5%	-28%	4%	-20%	.	.	.
O=C(Nc1ccc(S(=O)(=O)Nc2nccs2)cc1)/C(=C/c1ccccc1Cl)NC(=O)c1ccccc1	-1%	?	?	-13%	-26%[57.1 µM]	-25%	.	?	.
